Data reported in PubChem BioAssay (EPA / NIEHS).
Calls of active or inactive are those of the source. Rule for the calls: active = hit-call score of the fitted dose curve at least 0.9, where 1 is the maximum; inactive = score below 0.9.

What was measured:
Conditions in all cases: mRNA level, 48 h; actives raise or lower the signal
[1] = read-out: Intercellular Adhesion Molecule 1 (ICAM1), ICAM1 (gene 3383); experiment: LTEA_HepaRG_ICAM1: Life Technologies and Expression Analysis (LTEA) Assay for Intercellular Adhesion Molecule 1 (ICAM1) using HepaRG (AID 2283507)
Method in brief: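 Differentiated human HepaRG cells in serum-free induction medium exposed 48 h in duplicate to 8 half-log concentrations (top 100 uM, 0.5% DMSO). ICAM1 mRNA quantified by TaqMan qRT-PCR, normalized to ACTB, GAPDH and POLR2A; bidirectional fitting versus DMSO.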

[2] = read-out: Insulin-like growth factor-binding protein 1 (IGFBP1), IGFBP1 (gene 3484); experiment: LTEA_HepaRG_IGFBP1: Life Technologies and Expression Analysis (LTEA) Assay for Insulin-like growth factor-binding protein 1 (IGFBP1) using HepaRG (AID 2283508)
Method in brief: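 HepaRG cells, plated 48 h then switched to serum-free induction medium, exposed in duplicate for 48 h to 8-point half-log series from 100 uM in 0.5% DMSO. mRNA measured by qRT-PCR, normalized to ACTB/GAPDH/POLR2A; bidirectional fit versus DMSO.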

[3] = read-out: Interleukin 6 (IL6), IL6 (gene 3569); experiment: LTEA_HepaRG_IL6: Life Technologies and Expression Analysis (LTEA) Assay for Interleukin 6 (IL6) using HepaRG (AID 2283509)
Method in brief: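 Transcript levels, normalized to three housekeeping genes, were quantified by qRT-PCR after 48 h chemical treatment of HepaRG cells. Eight-point half-log series from 100 uM in 0.5% DMSO, duplicates. Fitted both directions against DMSO baseline.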

[4] = read-out: Interleukin 6 Receptor (IL6R), IL6R (gene 3570); experiment: LTEA_HepaRG_IL6R: Life Technologies and Expression Analysis (LTEA) Assay for Interleukin 6 Receptor (IL6R) using HepaRG (AID 2283510)
Method in brief: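 HepaRG, 48 h exposure, 8-pt half-log series, top 100 uM, 0.5% DMSO vehicle, duplicates. Read-out: TaqMan qRT-PCR of IL6R transcript, housekeeping-gene normalized. Gain or loss fitted relative to DMSO baseline.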

[5] = read-out: Potassium channel subfamily K member 1 (KCNK1), KCNK1 (gene 3775); experiment: LTEA_HepaRG_KCNK1: Life Technologies and Expression Analysis (LTEA) Assay for Potassium channel subfamily K member 1 (KCNK1) using HepaRG (AID 2283511)
Method in brief: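 KCNK1 transcript measured by TaqMan qRT-PCR against three housekeeping genes, after HepaRG cells were treated 48 h with eight half-log concentrations (top 100 uM, 0.5% DMSO). Curves fitted bidirectionally relative to vehicle.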

[6] = read-out: Keratin 19 (KRT19), KRT19 (gene 3880); experiment: LTEA_HepaRG_KRT19: Life Technologies and Expression Analysis (LTEA) Assay for Keratin 19 (KRT19) using HepaRG (AID 2283512)
Method in brief: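 Differentiated HepaRG cells in serum-free induction medium, exposed 48 h in duplicate to 8 half-log concentrations up to 100 uM in 0.5% DMSO. KRT19 mRNA by qRT-PCR, normalized to ACTB, GAPDH, POLR2A; bidirectional fit vs DMSO.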

[7] = read-out: JUN Transcription Factor, JUN (gene 3725); experiment: LTEA_HepaRG_JUN: Life Technologies and Expression Analysis (LTEA) Assay for JUN Transcription Factor using HepaRG (AID 2283513)
Method in brief: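 HepaRG, 48 h exposure, 8-pt half-log series top 100 uM, 0.5% DMSO, duplicate. JUN mRNA by qRT-PCR (Fluidigm), housekeeping-normalized (ACTB/GAPDH/POLR2A); bidirectional curve fit vs DMSO baseline.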

[8] = read-out: Lipase C (LIPC), LIPC (gene 3990); experiment: LTEA_HepaRG_LIPC: Life Technologies and Expression Analysis (LTEA) Assay for Lipase C (LIPC) using HepaRG (AID 2283514)
Method in brief: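 LIPC expression was quantified by qRT-PCR against three housekeeping genes (ACTB, GAPDH, POLR2A). Differentiated human HepaRG cells received eight half-log doses (top 100 uM, 0.5% DMSO) in duplicate for 48 h; fitting bidirectional relative to DMSO.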

[9] = read-out: Lipoprotein lipase (LPL), LPL (gene 4023); experiment: LTEA_HepaRG_LPL: Life Technologies and Expression Analysis (LTEA) Assay for Lipoprotein lipase (LPL) using HepaRG (AID 2283515)
Method in brief: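 LPL transcript levels quantified by TaqMan qRT-PCR against three housekeeping genes after 48 h chemical treatment of HepaRG cells. Eight-point half-log series from 100 uM in 0.5% DMSO, tested in duplicate; bidirectional fitting versus vehicle.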

[10] = read-out: MicroRNA 122 (MIR122), gene 406906; experiment: LTEA_HepaRG_MIR122: Life Technologies and Expression Analysis (LTEA) Assay for MicroRNA 122 (MIR122) using HepaRG (AID 2283516); note: the transcript read is the microRNA miR-122
Method in brief: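 qRT-PCR read-out (TaqMan, Fluidigm array), normalized to three housekeeping genes; HepaRG cells dosed 48 h at 8 concentrations up to 100 uM in 0.5% DMSO, duplicate; gain or loss fitted against DMSO baseline.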

[11] = read-out: matrix metalloproteinase-10 (MMP10), MMP10 (gene 4319); experiment: LTEA_HepaRG_MMP10: Life Technologies and Expression Analysis (LTEA) Assay for matrix metalloproteinase-10 (MMP10) using HepaRG (AID 2283517)
Method in brief: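 Expression measured by TaqMan qRT-PCR with ACTB/GAPDH/POLR2A normalisation after 48 h chemical exposure of HepaRG cells. Eight half-log concentrations, top 100 uM, 0.5% DMSO vehicle, duplicates; gain or loss fitted against vehicle.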

MYC, MYC (gene 4609) = experiment: LTEA_HepaRG_MYC: Life Technologies and Expression Analysis (LTEA) Assay for MYC using HepaRG (AID 2283518)
Method in brief: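 Differentiated HepaRG cells exposed 48 h in serum-free induction medium to 8 concentrations (top 100 uM, half-log steps; 0.5% DMSO), duplicate. MYC mRNA measured by Fluidigm qRT-PCR, normalized to ACTB, GAPDH, POLR2A; bidirectional fit versus DMSO.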

[12] = read-out: matrix metalloproteinase-3 (MMP3), MMP3 (gene 4314); experiment: LTEA_HepaRG_MMP3: Life Technologies and Expression Analysis (LTEA) Assay for matrix metalloproteinase-3 (MMP3) using HepaRG (AID 2283519)
Method in brief: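 Fluidigm-based TaqMan qRT-PCR, normalized to ACTB, GAPDH and POLR2A and fitted bidirectionally versus 0.5% DMSO, measured transcript levels. Treatment: duplicate 48 h exposures of HepaRG cells, ~100,000/well, to eight half-log concentrations topping at 100 uM.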

[13] = read-out: Paternally Expressed 10 (PEG10), PEG10 (gene 23089); experiment: LTEA_HepaRG_PEG10: Life Technologies and Expression Analysis (LTEA) Assay for Paternally Expressed 10 (PEG10) using HepaRG (AID 2283520)
Method in brief: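 qRT-PCR read-out: PEG10 mRNA normalised to three housekeeping genes, fitted bidirectionally against 0.5% DMSO vehicle. HepaRG cells received test chemicals for 48 h in serum-free induction medium, 8 points, top 100 uM, half-log steps.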

[14] = read-out: Protein phosphatase 2A (PPP2R4), PTPA (gene 5524); experiment: LTEA_HepaRG_PPP2R4: Life Technologies and Expression Analysis (LTEA) Assay for Protein phosphatase 2A (PPP2R4) using HepaRG (AID 2283522)
Method in brief: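 HepaRG, 48 h exposure, 8-pt half-log series from 100 uM, 0.5% DMSO vehicle, duplicates. Readout: PPP2R4 mRNA, Fluidigm qRT-PCR, housekeeping-normalized. Bidirectional curve fit vs DMSO baseline.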

[15] = read-out: Phosphatase and tensin (PTEN), PTEN (gene 5728); experiment: LTEA_HepaRG_PTEN: Life Technologies and Expression Analysis (LTEA) Assay for Phosphatase and tensin (PTEN) using HepaRG (AID 2283523)
Method in brief: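 Read-out: TaqMan qRT-PCR of PTEN transcript, normalized to three housekeeping genes, fitted in both directions against 0.5% DMSO. Differentiated human HepaRG cultures received chemicals for 48 h, eight-point half-log series topping at 100 uM.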

[16] = read-out: solute carrier (SLC22A1), SLC22A1 (gene 6580); experiment: LTEA_HepaRG_SLC22A1: Life Technologies and Expression Analysis (LTEA) Assay for solute carrier (SLC22A1) using HepaRG (AID 2283524)
Method in brief: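 Transcript level of SLC22A1 quantified by qRT-PCR (normalized to three housekeeping genes) after 48 h chemical exposure of HepaRG cells, eight concentrations up to 100 µM, half-log steps, 0.5% DMSO vehicle. Gain or loss relative to DMSO fitted bidirectionally.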

[17] = read-out: Pyruvate Dehydrogenase Kinase 4 (PDK4), PDK4 (gene 5166); experiment: LTEA_HepaRG_PDK4: Life Technologies and Expression Analysis (LTEA) Assay for Pyruvate Dehydrogenase Kinase 4 (PDK4) using HepaRG (AID 2283525)
Method in brief: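 Readout is qRT-PCR of PDK4 transcript, normalized to three housekeeping genes, with bidirectional fitting against 0.5% DMSO vehicle. Differentiated HepaRG cells were treated 48 h in serum-free induction medium, duplicate wells, eight-point half-log series topping at 100 uM.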

[18] = read-out: NAD(P)H dehydrogenase [quinone] 1 (NQO1), NQO1 (gene 1728); experiment: LTEA_HepaRG_NQO1: Life Technologies and Expression Analysis (LTEA) Assay for NAD(P)H dehydrogenase [quinone] 1 (NQO1) using HepaRG (AID 2283526)
Method in brief: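 qRT-PCR read-out (Fluidigm TaqMan), normalized to three housekeeping genes, after 48 h chemical exposure of HepaRG cells. Concentrations: eight points, top 100 uM, half-log steps, 0.5% DMSO vehicle. Gain or loss of signal fitted relative to DMSO.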

[19] = read-out: Nuclear factor NF-kappa-B p105 subunit (Homo sapiens) (UniProt P19838); experiment: LTEA_HepaRG_NFKB1: Life Technologies and Expression Analysis (LTEA) Assay for Nuclear Factor Kappa B Subunit 1 (NFKB1) using HepaRG (AID 2283521);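 note: TaqMan qRT-PCR transcript normalised to ACTB GAPDH and POLR2A housekeeping genes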
Method in brief: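 Human HepaRG cells receive eight half-log concentrations, highest 100 uM, for 48 h. NFKB1 expression is then quantified by qRT-PCR and analysed for up- or down-regulation relative to 0.5% DMSO vehicle.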

Measured: AC50

Sequence of Nuclear factor NF-kappa-B p105 subunit (Homo sapiens) (P19838 whole entry, looked up): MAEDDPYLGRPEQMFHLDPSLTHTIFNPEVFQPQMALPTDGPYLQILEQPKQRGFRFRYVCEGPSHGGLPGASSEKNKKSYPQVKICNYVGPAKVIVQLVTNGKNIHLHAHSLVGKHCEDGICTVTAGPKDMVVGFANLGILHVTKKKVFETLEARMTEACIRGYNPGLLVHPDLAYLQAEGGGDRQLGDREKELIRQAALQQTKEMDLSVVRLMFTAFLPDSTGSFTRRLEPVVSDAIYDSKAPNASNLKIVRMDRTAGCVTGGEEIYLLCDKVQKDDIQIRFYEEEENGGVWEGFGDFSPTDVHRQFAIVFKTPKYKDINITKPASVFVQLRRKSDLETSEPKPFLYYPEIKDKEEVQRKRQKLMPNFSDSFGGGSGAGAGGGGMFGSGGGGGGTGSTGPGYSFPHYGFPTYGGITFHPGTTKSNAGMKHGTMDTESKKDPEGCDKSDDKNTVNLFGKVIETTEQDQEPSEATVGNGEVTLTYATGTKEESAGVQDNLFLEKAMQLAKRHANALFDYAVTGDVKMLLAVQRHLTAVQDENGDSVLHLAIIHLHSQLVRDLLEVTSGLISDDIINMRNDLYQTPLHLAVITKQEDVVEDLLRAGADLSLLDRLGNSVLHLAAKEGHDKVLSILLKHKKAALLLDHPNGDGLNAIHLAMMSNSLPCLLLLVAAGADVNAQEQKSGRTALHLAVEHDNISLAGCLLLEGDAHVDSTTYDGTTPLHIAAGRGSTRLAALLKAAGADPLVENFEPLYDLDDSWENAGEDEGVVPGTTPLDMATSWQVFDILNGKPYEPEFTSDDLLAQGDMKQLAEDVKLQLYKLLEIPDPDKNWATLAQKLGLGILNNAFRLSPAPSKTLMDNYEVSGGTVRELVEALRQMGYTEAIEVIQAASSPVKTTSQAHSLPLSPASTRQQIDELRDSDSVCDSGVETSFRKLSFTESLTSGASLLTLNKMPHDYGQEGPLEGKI

Cc1nn(-c2cc(NS(C)(=O)=O)c(Cl)cc2Cl)c(=O)n1C(F)F
not listed: [19]
inactive: all other assays above

CCC(=NOC/C=C/Cl)C1=C(O)CC(C2CCOCC2)CC1=O (configuration not stated)
inactive: all assays above

CNC(=O)ON=C(SC)C(=O)N(C)C
active: [9] 289 nM
inactive: all other assays above

CCOP(=S)(OCC)SCCSCC
not listed: [18]
inactive: all other assays above

COc1cccc(C(=O)NN(C(=O)c2cc(C)cc(C)c2)C(C)(C)C)c1C
active: [17] 69.7 µM
not listed: [16]
inactive: all other assays above
